# Assay results from PubChem BioAssay (NCI).
# About 83,000 compounds went through this panel and 20% of them were active in at least one assay; those are over-represented in the sample as a whole.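 Cells were grown in 96-well plates and exposed to the test compound at a single concentration for 48 hours; results are reported as percent growth, with values below 10 considered active.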 Activity calls are given as the source filed them.
# Test system: MALME-3M melanoma
# Test: NCI-60 one-dose screen, 48 h (100 = growth as untreated, 0 = no growth, -100 = all killed)
# Settings: 10 µM
row,Structure (SMILES),growth
1,CC(=O)OCC1CCCO1 (stereo not drawn),99.2% (inactive)
2,N#CCCc1ccc(O)cc1,108% (inactive)
3,Nc1ccc(N=Nc2ccc(S(=O)(=O)O)cc2)c2ccccc12,83.4% (inactive)
4,O=C1OC(=O)C2C1C1(Cl)C(Cl)=C(Cl)C2(Cl)C2C(=O)OC(=O)C21 (stereo not drawn),98.2% (inactive)
5,CCCCCCCCO,106% (inactive)
6,O=c1[nH]nc(SC2CCCCC2)c(=O)[nH]1,95.7% (inactive)
7,Cc1cc(C(O)(c2ccc(Nc3ccccc3)cc2)c2ccc(Nc3ccc(S(=O)(=O)O)cc3)cc2)ccc1N (stereo not drawn),-47.6% (active)
8,CCCNC(=O)c1ccc(S(N)(=O)=O)cc1,113% (inactive)
9,CN(C)c1ccc2oc(=O)c3ccccc3c2c1,97.6% (inactive)
10,Cc1ccc(CCCC(=O)O)c(C)c1,105% (inactive)
11,Oc1ccccc1-c1nnco1,96.2% (inactive)
12,COc1ccc(C(O)c2ccccc2)cc1 (stereo not drawn),101% (inactive)
13,FC(F)(F)c1ccc2c(c1)N(CCCN1CCN(C3CC3)CC1)c1ccccc1S2,96.7% (inactive)
14,CC(=O)NCc1cc(C)c(C)cc1C,88.7% (inactive)
15,CCC(C)(O)c1ccc(C)cc1 (stereo not drawn),119% (inactive)
16,CC(C)(N)COS(=O)(=O)O,108% (inactive)
17,Cc1cc(C)cc(NCCC#N)c1,164% (inactive)
18,O=C(O)CSCSCC(=O)O,105% (inactive)
19,O/N=C/c1ccc(O)cc1O,109% (inactive)

row,Structure (SMILES),growth
1,CCO/C=C1\SC(=S)N(c2cccc(C)c2)C1=O,98.4% (inactive)
2,Cc1cc2ccccc2c(O)c1C#N,126% (inactive)
3,O=C(O)/C=C/C(=O)NCc1ccccc1,99% (inactive)
4,Cc1cc2nc(CO)[nH]c2cc1C,144% (inactive)
5,C=CCNc1ccccc1,124% (inactive)
6,NC(=O)NC(=O)c1ccc(Cl)cc1,92% (inactive)
7,CCOc1ccc(I)cc1,108% (inactive)
8,CC(C)C(C#N)(C(C)C)C(C)C,92.9% (inactive)
9,CCCCOC(OCCCC)c1ccccc1,132% (inactive)
10,NC(=O)c1ccc(N=C(N)N=C(N)N)cc1,93.1% (inactive)
11,CCOc1ccccc1/C=N/Nc1nc2ccccc2o1,97.5% (inactive)
12,CO[C@H]1C[C@@H]2CC[C@@H](C)[C@@](O)(O2)C(=O)C(=O)N2CCCC[C@H]2C(=O)O[C@H]([C@H](C)C[C@@H]2CC[C@@H](O)[C@H](OC)C2)CC(=O)[C@H](C)C=C(C)[C@@H](O)[C@@H](OC)C(=O)[C@H](C)C[C@H](C)/C=C/C=C/C=C1C,35.9% (inactive)
13,O=C(NCCNC(=O)c1ccc(Cl)cc1Cl)c1ccc(Cl)cc1Cl,112% (inactive)
14,COC(=O)/C=C/C(=O)NC(N)=O,97.4% (inactive)
15,Cc1ccc(O)c(C(=O)c2ccccc2)c1,130% (inactive)
16,CN(C)c1ccc(C(c2ccc(O)cc2)c2ccc(N(C)C)cc2)cc1,91.5% (inactive)
17,Nc1ccc(N)c([N+](=O)[O-])c1,97.9% (inactive)
18,CCOC(=O)c1[nH]c(C)c(C(C)=O)c1C,95.7% (inactive)
19,CC(C)C1CCCCC1O (stereo not drawn),117% (inactive)
